Screens deposited in PubChem by National Center for Advancing Translational Sciences (NCATS).
In the library only some 4.6% were active in any assay of this set; here they are far more common.
D1 PAM – Potentiators of Human D1 Dopamine Receptor: qHTS | actives 0.036% (n = 360,000) | potentiation, % at 10 µM | AID 504651, 2011 | HEK293 TREx D1 cells, calcium flux, dopamine EC20 potentiation; in the data active = potentiation above about 30%; also: 0% is about no effect
TRHR enhancer – qHTS for Small Molecule Agonists and Allosteric Enhancers of Human TRH Receptor: Primary Screen for Enhancers | TRHR cells, fluo-8 calcium fluorescence, EC20 TRH enhancement | enhancement, % at 2 µM | actives 0.66% (n = 360,000) | AID 493056, 2011; in the data active = enhancement above about 30%; also: 0% is about no effect
Target sequence (P34981 whole entry, looked up): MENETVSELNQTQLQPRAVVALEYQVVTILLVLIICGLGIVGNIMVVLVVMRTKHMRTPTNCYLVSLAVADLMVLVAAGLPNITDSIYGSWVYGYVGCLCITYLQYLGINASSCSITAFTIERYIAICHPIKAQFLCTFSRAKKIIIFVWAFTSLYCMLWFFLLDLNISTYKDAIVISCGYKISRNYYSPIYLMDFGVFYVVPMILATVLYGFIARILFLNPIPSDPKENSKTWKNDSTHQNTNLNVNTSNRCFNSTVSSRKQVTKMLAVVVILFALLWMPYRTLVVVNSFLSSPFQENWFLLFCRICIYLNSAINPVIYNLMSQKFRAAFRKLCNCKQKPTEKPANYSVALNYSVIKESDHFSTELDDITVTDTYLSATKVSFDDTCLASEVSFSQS
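TRHR-expressing cells loaded with fluo-8 calcium dye were read kinetically (ex 480/em 530) during compound addition, then stimulated with an EC20 of TRH (10 nM final). Enhancement of the Gq-mediated intracellular calcium response was scored.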
D1 ag – Allosteric Agonists of the Human D1 Dopamine Receptor: qHTS; HEK293 T-REx D1 cells, calcium flux, agonist mode; actives 1% (n = 360,000); AID 504660, 2011; activation, % at 2 µM; also: 0% is about no effect
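Tetracycline-induced HEK293 TREx D1 cells, force-coupled to calcium signalling, were dye-loaded with a no-wash calcium kit. Compound was pin-added after a 10 s baseline. Fluorescence was read kinetically at 1 cycle/s for 180 s, with calcium rises flagged as agonism.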
D1 antagonist – Antagonist of Human D 1 Dopamine Receptor: qHTS | D(1A) dopamine receptor (Homo sapiens), P21728 | HEK293 TREx D1 cells, calcium flux, dopamine EC80; stronger effect = lower value | activity change, negative = inhibition, % at 10 µM | actives 3.2% (n = 360,000) | AID 504652, 2011; in the data active = activity change below about -30%; also: % is scaled to controls: 0 for no effect and ±100 for the full control effect
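Tetracycline-induced HEK293 T-REx cells with force-coupled D1 receptor were loaded with a no-wash calcium dye. Compound was added after a 10 s baseline and read kinetically for 180 s; EC80 dopamine was then added and calcium flux followed another 180 s.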
TRHR agonist – qHTS for Small Molecule Agonists and Allosteric Enhancers of Human TRH Receptor: Primary Screen for Agonists; AID 493084, 2011; actives 0.18% (n = 360,000); Thyrotropin-releasing hormone receptor (Homo sapiens), P34981; TRHR cells, calcium flux fluo-8, FDSS agonist mode; activation, % at 2 µM; also: 0% is about no effect
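Read-out: compound-evoked intracellular calcium rise in TRHR cells, fluo-8 dye, kinetic FDSS fluorescence at 1 s/cycle following a 10-cycle baseline. Cells cultured overnight before dye loading (30 min–1.5 h, RT).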
The depositor's hits bear a star. Rule as the data show it, unless noted: active = activation above about 30%; inactive = the rest.

For Cc1cc(NS(=O)(=O)c2ccccc2)c(C)c(Cl)c1O the results were D1 PAM -3.7, TRHR enhancer -5.6, D1 ag 43.9*, D1 antagonist -23.2 and TRHR agonist 4.5.
COc1ccc(CC(=O)Oc2ccccc2[N+](=O)[O-])cc1 was read as D1 PAM -1.1, TRHR enhancer -4.0, D1 ag 1.2, D1 antagonist -11.2 and TRHR agonist 0.2.
`Cc1ccccc1-n1c(CSC(=N)N)nc2ccccc2c1=O` gave D1 PAM 1.5, TRHR enhancer 5.3, D1 ag 1.5, D1 antagonist -41.5* and TRHR agonist 0.0.
For COc1ccccc1N=Nc1[nH]c2ccc(C)cc2c1O the results were D1 PAM -5.2, TRHR enhancer 34.1*, D1 ag 0.8, D1 antagonist -8.3 and TRHR agonist 0.0.
Screening Cc1cccc(NC(=O)CSc2nc3ccc(NC(=O)COc4ccc(Cl)cc4)cc3s2)c1 returned D1 PAM -1.0, TRHR enhancer 4.2, D1 ag 10.7, D1 antagonist -32.0* and TRHR agonist 2.3.
`N#Cc1c2ccc(OCC(=O)NCc3ccco3)cc2n2ccccc12` gave D1 PAM -1.1, TRHR enhancer -5.0, D1 ag 8.3, D1 antagonist -7.7 and TRHR agonist 12.7.
COc1cc(OC)cc(OC(=O)c2cccc(S(=O)(=O)N3CCN(C)CC3)c2)c1 was read as D1 PAM -5.4, TRHR enhancer -1.8, D1 ag 4.5, D1 antagonist -9.6 and TRHR agonist 0.1.
Screening CN(C(=O)CSc1nc2c(c(=O)[nH]1)CCCC2)C1CCCCC1 returned D1 PAM 2.8, TRHR enhancer -1.0, D1 ag 2.8, D1 antagonist 1.0 and TRHR agonist 0.0.
For COc1ccc(-c2cnc(NCc3ccc(C)cc3)n2C)cc1 the results were D1 PAM -0.7, TRHR enhancer 4.6, D1 ag 27.9, D1 antagonist -15.6 and TRHR agonist -2.4.
Screening Cc1ccc(N(C)C(=O)C2CCN(S(=O)(=O)c3ccc4c(c3)oc(=O)n4C)CC2)cc1 returned D1 PAM 7.1, TRHR enhancer 1.0, D1 ag -0.8, D1 antagonist -14.3 and TRHR agonist 0.1.
For CC1=CC(C)(C)N2C(=O)C(=Nc3ccc(O)cc3)c3cccc1c32 the results were D1 PAM -5.9, TRHR enhancer 0.1, D1 ag 0.9, D1 antagonist -36.3* and TRHR agonist 1.0.
CCOc1cc(/C=C2\SC(=N)N(c3nonc3N)C2=O)ccc1OCCN1CCOCC1 was read as D1 PAM -1.4, TRHR enhancer 7.7, D1 ag 1.4, D1 antagonist 1.5 and TRHR agonist 0.4.
`CCc1ccc(NC(=O)c2sc3nc(C)c(C(=O)Nc4ccc(C)cc4C)c(-c4ccco4)c3c2N)cc1` gave D1 PAM 2.6, TRHR enhancer 1.0, D1 ag 45.7*, D1 antagonist -5.1 and TRHR agonist 6.4.
For Cc1ccc(S(=O)(=O)c2nc(S(=O)(=O)c3ccccc3)sc2NCCCOC(C)C)cc1 the results were D1 PAM -0.7, TRHR enhancer 1.3, D1 ag 4.1, D1 antagonist 4.1 and TRHR agonist 2.2.
`OC(CNCc1ccc(-c2ccccc2)cc1)c1ccccc1` (stereo not given) gave D1 PAM -4.7, TRHR enhancer 0.8, D1 ag 56.3*, D1 antagonist 6.9 and TRHR agonist 1.9.
Screening COc1ccccc1CNC(=O)[C@@H](NC(=O)C1CCN(C(=O)[C@@H]2CCCN2C(=O)OC(C)(C)C)CC1)C(C)C returned D1 PAM -14.7, TRHR enhancer -23.4, D1 ag 1.3, D1 antagonist -19.7 and TRHR agonist -0.4.
`CC1(C)NC(=O)N(CC(O)COc2ccccc2C(=O)Nc2ccccc2)C1=O` (stereo not given) gave D1 PAM -2.2, TRHR enhancer -8.4, D1 ag -0.6, D1 antagonist -20.8 and TRHR agonist -0.3.
`Cc1ccc(NC(=O)c2c(C)nc3sc(C(=O)NC4CCCC4)c(N)c3c2-c2ccco2)c(C)c1` gave D1 PAM -1.8, TRHR enhancer 1.0, D1 ag 1.2, D1 antagonist 15.0 and TRHR agonist -0.8.
For CN1C[C@@H]2C(c3ccc(C(F)(F)F)cc3)C3(c4ccccc4)CC2(C3)[C@H]1c1ccccc1 (stereo not given in full) the results were D1 PAM 2.7, TRHR enhancer 0.0, D1 ag 5.8, D1 antagonist 23.8 and TRHR agonist 0.0.
Screening O=C(NCCCN1CCCC1=O)c1cccc(NS(=O)(=O)c2ccccc2)c1 returned D1 PAM 2.6, TRHR enhancer 3.4, D1 ag 3.5, D1 antagonist 6.9 and TRHR agonist 0.1.
`Cc1ccccc1N1C(=O)c2cccc([N+](=O)[O-])c2C1=O` gave D1 PAM 1.5, TRHR enhancer 0.7, D1 ag 0.3, D1 antagonist -2.7 and TRHR agonist -0.4.
For N=c1c2c(-c3ccccc3)c(-c3ccccc3)n(Cc3ccco3)c2ncn1CCO the results were D1 PAM -4.2, TRHR enhancer -4.1, D1 ag 2.1, D1 antagonist 26.8 and TRHR agonist 0.3.
Cc1ccccc1OC(=O)c1cc(-c2ccc3c(c2)OCCO3)on1 was read as D1 PAM -1.6, TRHR enhancer -2.9, D1 ag 7.9, D1 antagonist -46.4* and TRHR agonist 0.0.
For COC(=O)CC(=O)Cc1nc(N)nc(Nc2ccc(C)c(C)c2)n1 the results were D1 PAM -9.1, TRHR enhancer -6.0, D1 ag 0.5, D1 antagonist -50.4* and TRHR agonist -1.9.
Screening COc1ccc2nc(C)cc(Nc3ccccc3O)c2c1 returned D1 PAM -5.2, TRHR enhancer -3.0, D1 ag -1.0, D1 antagonist -35.1* and TRHR agonist 0.9.
Screening CCCCCc1cc(=O)oc2c(C(CCN3CCCC(C)C3)c3cc(OC)c(OC)c(OC)c3)c(OC)cc(OC)c12 (stereo not given) returned D1 PAM -10.4, TRHR enhancer 1.2, D1 ag 21.8, D1 antagonist -46.7* and TRHR agonist -0.4.
Screening Cc1ccc([N+](=O)[O-])cc1NC(=S)NCCc1ccccc1 returned D1 PAM -4.1, TRHR enhancer -5.2, D1 ag 23.4, D1 antagonist -35.8* and TRHR agonist -0.1.
Screening O=C(CSc1nc2ccccc2s1)Nc1cc(S(=O)(=O)N2CCOCC2)ccc1O returned D1 PAM -6.4, TRHR enhancer 25.4, D1 ag 9.3, D1 antagonist -9.1 and TRHR agonist 0.3.
